This note sets out measurements from PubChem BioAssay (NCI).

SMILES strings stand for the structures. Compounds without any hit were thinned out: in the full panel of roughly 79,000, 15% have a hit. Values without a mark were called inactive. The source made the active and inactive calls. Rule as the data show it: active = growth inhibition above about 70%; inactive = the rest.

This test can be described thus: NCI Yeast Anticancer Drug Screen. Data for the wt2 strain (AID 169).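 Also: 0% = growth of vehicle-treated yeast cultures.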 The conditions noted are these: S. cerevisiae wt2 strain growth inhibition, stronger effect = higher value. The method, then: Growth inhibition of yeast strains with defined genetic alterations is measured as a screen for potential anti-cancer activity. Selected strains with alterations in DNA damage repair or cell cycle control were exposed to compounds and growth inhibition was measured relative to vehicle treated controls. The strain used in this assay is wt2

As to `Clc1cc(-c2ccccc2)nc2ccccc12`, the growth inhibition was -11% (at 1.2 µM); -3% (at 3.7 µM); 0% (at 11.0 µM); 47% (at 33.0 µM); 86% (active) (at 100.0 µM).
Consider `O=C1c2cccc3cc([N+](=O)[O-])cc(c23)C(=O)N1CCN1CCCC1`, for which the growth inhibition runs as follows: (at 1.2 µM) -11%; (at 3.7 µM) 0%; (at 11.0 µM) 12%; (at 33.0 µM) 7%; (at 100.0 µM) 19%.
For `O/N=C/C1c2ccccc2-c2ccccc21` the same measures were -1%, -2%, -3%, 22% and 70% (active).
Regarding `CC(C)(O)c1ccccc1C(c1ccccc1)c1ccccc1`, the growth inhibition reads like this: (at 1.2 µM) -9%; (at 3.7 µM) -10%; (at 11.0 µM) -12%; (at 33.0 µM) -10%; (at 100.0 µM) -17%.
Turning to `O=NN(CCCl)C(=O)NCCCl`, the growth inhibition (at 1.2 µM) is -3%; the growth inhibition (at 3.7 µM) is -3%; the growth inhibition (at 11.0 µM) was -3%; the growth inhibition (at 33.0 µM) was 0%; the growth inhibition (at 100.0 µM) was 3%.
For `COc1ccc(S(=O)(=O)N/N=C\c2cc([N+](=O)[O-])cc(I)c2O)c(OC)c1OC`, the growth inhibition runs as follows: (at 1.2 µM) -7%; (at 3.7 µM) -7%; (at 11.0 µM) -6%; (at 33.0 µM) 15%; (at 100.0 µM) 93% (active).
For the molecule `C(=N/NC1=NCCN1)/c1c2ccccc2c(/C=N\NC2=NCCN2)c2ccccc12`, the growth inhibition by setting is: (at 1.2 µM) -4%; (at 3.7 µM) -6%; (at 11.0 µM) 11%; (at 33.0 µM) 79% (active); (at 100.0 µM) 86% (active).
For `Oc1ccc(C=Nc2ccccc2O)cc1` the same measures were 25%, 30%, 33%, 43% and 65%.
